# Source: PubChem
# HPGD block = qHTS Assay for Inhibitors of HPGD (15-Hydroxyprostaglandin Dehydrogenase); 15-hydroxyprostaglandin dehydrogenase [NAD(+)] (Homo sapiens), P15428; purified HPGD, NADH fluorescence kinetic, PGE2 substrate; Potency, µM, without a hit: at the highest dose activity change, negative = inhibition, usual class: inhibitors; 150,000 compounds, 4.3% hits; note: potency is the fitted concentration of half-maximal effect
# Target sequence (P15428 whole entry, looked up): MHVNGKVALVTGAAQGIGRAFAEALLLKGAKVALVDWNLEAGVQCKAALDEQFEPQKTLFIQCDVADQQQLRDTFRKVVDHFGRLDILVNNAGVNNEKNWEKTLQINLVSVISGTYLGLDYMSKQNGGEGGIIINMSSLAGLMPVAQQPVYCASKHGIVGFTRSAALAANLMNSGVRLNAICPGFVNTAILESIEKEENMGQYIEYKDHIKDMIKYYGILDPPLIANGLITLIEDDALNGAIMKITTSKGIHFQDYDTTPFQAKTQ
#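 NADH formation kinetics: reaction with 30 uM PGE2 and 1 mM NAD+ (final), 20 nM enzyme, Tris-HCl pH 8 with Tween 20, after 15 min compound preincubation at room temperature. Fluorescence change, last versus first of five reads.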
# Lamin A splicing = qHTS Assay for Modulators of Lamin A Splicing; HeLa LMNA splicing GFP/RFP minigene ratio, 48 h; Potency, µM (doses to about 46.1 µM), inactives show at the top dose ratio change, negative = inhibition, most hits filed as inhibitors; 200,000 compounds, 0.01% hits; AID 1487, 2009; active = well fitted inhibition curve with a large enough effect in the signal ratio, with a control signal flat, not every such curve was filed as active; inconclusive = small, poorly fitted or top-dose-only effect, or effect the other way, or a change in a side signal; the % refers to the signal ratio; note: potency is the fitted concentration of half-maximal effect
#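 Read-out is the ratio of GFP to DsRed2 object intensity, acquired by 488 nm laser-scanning cytometry on HeLa lamin A-EGFP minigene reporter cells. Compound incubation 48 hrs at 37 °C in Opti-MEM with 2% FBS; DMSO 0.5% final.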
# ALDH1A1 inh = qHTS Assay for Inhibitors of Aldehyde Dehydrogenase 1 (ALDH1A1). Aldehyde dehydrogenase 1A1 (Homo sapiens), P00352. Purified ALDH1A1, NADH fluorescence, propionaldehyde substrate. Potency, µM (doses to about 75.3 µM), inactives show top-dose activity, negative = inhibition, most hits filed as inhibitors. 220,000 compounds, 7.3% hits;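 note: potency is the fitted concentration of half-maximal effect; plate controls were no enzyme wells and a reference inhibitor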
# Target sequence (P00352 whole entry, looked up): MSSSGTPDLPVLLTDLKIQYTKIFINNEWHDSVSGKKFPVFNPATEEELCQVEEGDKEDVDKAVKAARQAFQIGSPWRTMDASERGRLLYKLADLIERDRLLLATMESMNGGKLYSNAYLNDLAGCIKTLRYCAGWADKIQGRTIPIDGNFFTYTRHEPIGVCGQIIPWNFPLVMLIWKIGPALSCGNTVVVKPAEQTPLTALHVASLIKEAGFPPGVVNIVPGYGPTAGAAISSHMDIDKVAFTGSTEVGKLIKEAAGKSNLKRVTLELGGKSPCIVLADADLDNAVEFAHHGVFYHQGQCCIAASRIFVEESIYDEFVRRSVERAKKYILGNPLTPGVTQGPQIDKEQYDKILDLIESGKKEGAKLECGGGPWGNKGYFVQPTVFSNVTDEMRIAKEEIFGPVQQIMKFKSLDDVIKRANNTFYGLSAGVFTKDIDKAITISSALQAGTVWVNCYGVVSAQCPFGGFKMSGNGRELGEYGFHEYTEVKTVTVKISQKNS
# PNC assembly inh = High Content Assay for Compounds that inhibit the Assembly of the Perinucleolar Compartment; PC3M PTB-GFP, PNC prevalence imaging, 16 h; hits give low values; AID 2417, 2010; activity change (PNC), negative = inhibition, % at 10 µM; 140,000 compounds, 3.1% hits;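 active = readout at or below -70, meaning at least 70% loss of cells showing the perinucleolar compartment, a nuclear body marking cancer cells; inconclusive = readout between -30 and a set limit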;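 note: plate controls were DMSO wells for no effect and camptothecin positive control wells for full effect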
#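 Compounds are pinned in duplicate onto adhered PC3M cells stably expressing GFP-tagged PTB and incubated 16 h at 37 C. Cells are then fixed, nuclei stained with Hoechst, and PNC-positive cells counted.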
# ALOX12 inhib = qHTS Assay for Inhibitors of 12-hLO (12-human lipoxygenase) | Polyunsaturated fatty acid lipoxygenase ALOX12 (Homo sapiens), P18054 | purified 12-hLO, xylenol orange hydroperoxide absorbance | Potency, µM (series often up to 57.1 µM), inactives show at the top dose activity change, negative = inhibition, hits mostly inhibitors | 150,000 compounds, 0.12% hits | AID 1452, 2008; active = well fitted inhibition curve with a large enough effect; inconclusive = small, poorly fitted or top-dose-only effect; note: potency is the fitted concentration of half-maximal effect; nearly all actives have a fitted effect of over 55% in size
#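 Hydroperoxide formation by human 12-lipoxygenase from 40 uM arachidonic acid was followed colorimetrically via ferric-xylenol orange complex, using the 573/405 nm absorbance ratio. Enzyme concentration was 150 nM, with 30 min reaction at room temperature.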
# Starred values were filed as active, the others as inactive; ? = inconclusive; nt = no result given; ! = not active in a repeat; [ ] = another dose, or the depositor's remark. A selection: hits, their analogues and other compounds. The true share with any hit is near 10%. Unless noted, calls come from the whole dose curve; as a rule, active = well fitted inhibition curve with a large enough effect (not every such curve was filed as active); inconclusive = small, poorly fitted or top-dose-only effect, or another doubt; inactive = no such curve, though single readings can be large or run the other way. Unless noted, % is set by controls: 0 for no effect and ±100 for the full control effect.
SMILES,HPGD block,Lamin A splicing,ALDH1A1 inh,PNC assembly inh,ALOX12 inhib
COc1cc(NC(=O)c2c(C)oc3c2C2=NCCN2C=N3)cc(OC)c1OC,nt,-25.8%[46 µM],nt,nt,nt
COc1cc(NC(=O)CN2CCN(CC(=O)Nc3ccc(F)cc3)CC2)cc(OC)c1,nt,-10.8%[46 µM],nt,nt,nt
NC(=O)C(=O)NN=C1C2CC3CC(C2)CC1C3,nt,-12.4%[46 µM],-0.5%,nt,nt
CCN1CCN(C(=S)NCCc2ccccc2)CC1,-2.0%,10.6%,-12.1%,36.3,9.0%
CCOc1ccc(S(=O)(=O)NCC(c2cccs2)S(=O)(=O)c2ccc(C)cc2)cc1 (centres undefined),nt,-24.8%[46 µM],nt,nt,nt
O=C(N/N=C/c1c(Cl)cccc1Cl)c1n[nH]c2c1CCCC2,3.98µM*,-29.2%,-3.0%,-2.3,-1.1%
O=C(O)c1ccc(Nc2ncnc3c2cnn3Cc2ccccc2)cc1,nt,0.9%[9.22 µM],?,nt,nt
Oc1cc2c(cc1C(c1ccc(Br)cc1)N1CCCC1)OCO2 (centres undefined),nt,nt,2µM*,nt,nt
COc1ccc2nc(SCC(=O)N3CCCCCC3)c(C#N)cc2c1,?,?,12.6µM*,-13.3,-11.6%
CS(=O)(=O)Oc1ccc2c(c1)O/C(=C\c1cccnc1)C2=O,nt,nt,11.2µM*,nt,nt
COc1ccc(CNC(=O)CCC(=O)N2CC3CCCN3c3ccccc32)cc1 (centres undefined),nt,-8.1%[46 µM],nt,nt,nt
COc1nccnc1NS(=O)(=O)c1ccc(NC(=S)NC(=O)c2cccc(F)c2)cc1,-7.7%,7.2%,?,-10.0,-10.1%
Brc1ccccc1C1=Nn2c(nnc2-c2ccccc2)SC1,15.8µM*,0.4%,?,-6.8,-4.4%
CCN1CCN(Cc2nc3c(c(=O)n(C)c(=O)n3C)n2CCc2ccccc2)CC1,0.1%,-5.9%,2.1%,?,-4.3%
Cc1cc(NC(=O)CSc2nnnn2Cc2ccccc2)no1,2.4%,-13.0%,31.6µM*,-14.5,-2.0%
CCN(CC)c1ccc(/C=N/NC(=O)c2c[nH]c3ccccc23)cc1,?,7.2%,?,?,1.1%
O=C(Nc1ccccc1OC(=O)c1ccc(Cl)cc1)c1ccc(Cl)cc1,-9.7%,?,10.6%,-94.2*,-0.3%
Cc1ccc(S(=O)(=O)Nc2cccc(-c3ccc(N4CCCCC4)nn3)c2)s1,nt,-3.7%[46 µM],nt,nt,nt
CCCCc1cc2c(cn1)C(=O)C(C)(OC(C)=O)C(=O)C2 (centres undefined),-3.5%,-14.1%[9.22 µM],1.26µM*,nt,0.0%[11.4 µM]
N#CCC(=O)NNC(=S)Nc1ccccc1C(F)(F)F,nt,nt,17.8µM*,nt,nt
Cc1nn(CCc2nn[nH]n2)c2nc(C(F)(F)F)cc(C(F)(F)F)c12,?,9.3%,?,-84.4*,1.1%
CC(C)C1Cc2[nH]c(=O)c(C(=O)O)cc2CO1 (centres undefined),?,10.6%,?,-111.2*,-13.5%
COc1ccccc1N1CCN(C(=O)CCn2cnc3onc(-c4ccc(F)cc4)c3c2=O)CC1,nt,20.1%[46 µM],nt,nt,nt
O=c1cc(CO)oc(C(Nc2ccccn2)c2ccc(C(F)(F)F)cc2)c1O (centres undefined),-6.2%,-10.6%,?,-21.3,?
Cc1ccc(NC(=S)N/C(=N/S(=O)(=O)c2ccccc2)c2ccccc2)cc1,?,-3.4%,?,19.0,?
SMILES,HPGD block,Lamin A splicing,ALDH1A1 inh,PNC assembly inh,ALOX12 inhib
COc1ccc(-c2cc3ccc(O)c(CN4CCCC4)c3oc2=O)cc1,nt,-5.3%[46 µM],nt,nt,nt
C/C(CC(=O)Nc1cccc2c1CCCC2)=N\NC(=O)COc1ccccc1,-14.6%,-4.5%,9.46µM*,8.3,-2.9%
COc1ccc2c(=O)cc(-c3ccncc3)oc2c1OC,-11.2%,nt,12.9%[13.5 µM],nt,-4.5%[11.4 µM]
O=C(CCCn1c(=S)[nH]c2ccccc2c1=O)NC1CCCC1,14.1µM*,?,?,1.3,-3.5%
CC(C)(C)OC(=O)N[C@H](Cc1ccccc1)C(=O)N1CCC(C(=O)O)CC1,-12.0%,-0.6%,4.5%,-83.4*,-4.5%
COc1cc(C(=O)N/N=C/C2CC=CCC2)cc(OC)c1OC (centres undefined),-9.6%,-21.5%,11.2µM*,-24.7,-2.7%
COc1ccc(C(=O)/C=C/c2ccc(OC)c(O)c2)c(F)c1,31.6µM*,?,4.1%,-25.0,-26.6%
COc1cc(C=NCC2OCCc3ccccc32)cc(OC)c1 (centres undefined),-2.4%,?,22.4µM*,37.7,4.1%
COc1ccccc1C/C(N)=N/OC(=O)COc1ccc(C)cc1,-22.6%,0.1%[0.0737 µM],-5.3%,30.0,-2.2%
S=C(Nc1ccc2cn[nH]c2c1)Nc1ccccc1Cl,-15.3%,?,14.1µM*,?,-3.6%
CS/C(=C\[N+](=O)[O-])Nc1ccc(F)cc1,-12.9%,?,15.8µM*,-15.6,-2.8%
Cn1c(=O)c2c(nc(CN3CCN(C(=O)c4ccco4)CC3)n2Cc2cccc(Cl)c2)n(C)c1=O,-1.8%,?,14.1µM*,?,-2.1%
CC(C)N(C(=O)CSc1nn2c(=O)c(C(C)(C)C)nnc2s1)c1ccccc1,-20.3%,10.9%,22.4µM*,45.1,-1.1%
COc1ccccc1-c1nnc(SC/C(O)=C(\C#N)c2nc3ccccc3[nH]2)n1C1CCCCC1,35.5µM*,?,?,35.9,5.5%
Cc1ccccc1Nc1oc(-c2ccccc2)nc1-c1cccs1,-12.4%,nt,1.2%,nt,1.6%
COc1cccc(Nc2ncc3nc(CCc4ccccc4)c(=O)n(C4CC4)c3n2)c1,-5.2%,nt,-1.4%,nt,-0.1%
O=S(=O)(/N=C(/NS(=O)(=O)c1ccccc1)c1ccccc1)c1ccccc1,nt,nt,-5.8%,nt,nt
O=C(CCC1CCCCC1)NCc1ccccn1,31.6µM*,5.6%,4.1%,?,1.6%
Cc1ccc(-c2nnc(SCC(=O)N3CCOCC3)nc2-c2ccc(C)cc2)cc1,17.8µM*,?,?,-29.2,-11.1%
Cc1ccnc(SCC(=O)N2CCN(c3ccccc3)CC2)n1,-10.7%,-2.6%,?,-14.0,-2.5%
COc1ccc(CC(=O)Nc2cccc(C(=O)Nc3cccc(C)c3)c2)cc1,nt,?,0.7%,nt,nt
O=C(CSc1nnc(-c2cccs2)n1-c1ccccc1)N1CCOCC1,-3.2%,6.9%,?,3.4,1.2%
FC(F)(F)c1ccccc1NC(=S)NN=C1CCCCCC1,nt,-6.4%[46 µM],28.2µM*,nt,nt
CCc1ccc(CNc2ccc(O)cc2)cc1,22.4µM*,26.1%,7.94µM*,-6.8,?
CN(C)CCCN(C(=O)c1cccs1)c1nc(-c2ccccc2)cs1,-2.6%,-1.2%,-1.4%,-16.6,8.1%
C#CCn1cc(/C=N/NC(=O)COc2cccc3cccnc23)c2ccccc21,-21.4%,2.0%,10µM*,31.8,-1.6%
